Laboratory results as given in PubChem BioAssay (NCI).
The panel holds about 79,000 compounds, 15% with a hit somewhere; the sample as a whole holds those more often. A number with no mark means an inactive call. Calls of active or inactive are those of the source. Rule as the data show it: active = growth inhibition above about 70%; inactive = the rest.

Key:
[1] = NCI Yeast Anticancer Drug Screen. Data for the rad50 strain (AID 155);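 also: 0% = growth of vehicle-only cultures of the same strain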; settings: S. cerevisiae rad50 strain growth inhibition, hits give high values
Method in brief: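 Compounds were tested on a yeast strain with an engineered DNA damage repair alteration; the reported value is growth inhibition normalised to vehicle treatment.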

[2] = NCI Yeast Anticancer Drug Screen. Data for the mec2-1 strain (AID 157); settings: S. cerevisiae mec2-1 strain, hits give high values
Method in brief: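 mec2-1 yeast strain, carrying an alteration in DNA damage repair or cell cycle control, was exposed to compounds; growth inhibition was measured relative to vehicle-treated controls.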

[3] = NCI Yeast Anticancer Drug Screen. Data for the sgs1 mgt1 strain (AID 161);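 also: 0% = growth of cultures given vehicle only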; settings: S. cerevisiae sgs1 mgt1 strain, hits give high values
Method in brief: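 This yeast growth screen uses a strain with defined DNA-repair lesions; compound-treated growth is compared with vehicle-treated growth.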

[4] = NCI Yeast Anticancer Drug Screen. Data for the cln2 rad14 strain (AID 165);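 also: 0% = growth equal to vehicle treated cultures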; settings: S. cerevisiae cln2 rad14 strain, hits give high values
Method in brief: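 Yeast carrying cln2 and rad14 alterations (cell cycle control and DNA damage repair) were exposed to compounds. Growth inhibition was measured against vehicle-treated controls.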

[5] = NCI Yeast Anticancer Drug Screen. Data for the bub3 strain (AID 167); settings: S. cerevisiae bub3 mutant strain, hits give high values
Method in brief: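 Growth of a checkpoint-deficient yeast mutant is measured after compound exposure. Values represent inhibition relative to vehicle.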

[6] = NCI Yeast Anticancer Drug Screen. Data for the mlh1 rad18 strain (AID 175); settings: S. cerevisiae mlh1 rad18 strain growth inhibition, hits give high values
Method in brief: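 Growth inhibition of the yeast strain was measured after compound exposure and expressed relative to vehicle-treated controls. The strain carries defined defects in DNA damage repair.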

[7] = at 5.0 µM (retest, dose inferred, filed as 0.5)
[8] = at 50.0 µM (retest, dose inferred, filed as 5.0)

Row | Structure (SMILES) | growth inhibition [1, 7] | growth inhibition [1, 8] | growth inhibition ([1]; at 50.0 µM) | growth inhibition [2, 7] | growth inhibition [2, 8] | growth inhibition ([2]; at 50.0 µM) | growth inhibition [3, 7] | growth inhibition [3, 8] | growth inhibition ([3]; at 50.0 µM) | growth inhibition [4, 7] | growth inhibition [4, 8] | growth inhibition ([4]; at 50.0 µM) | growth inhibition [5, 7] | growth inhibition [5, 8] | growth inhibition ([5]; at 50.0 µM) | growth inhibition [6, 7] | growth inhibition [6, 8] | growth inhibition ([6]; at 50.0 µM)
1 | CN(/N=C\c1ccc2ccccc2c1)C1=NCCCN1 | 97% (active) | 68% | 56.8% | 99% (active) | 67% | 33.6% | 98% (active) | 56% | 49.6% | 97% (active) | 66% | 7.7% | 98% (active) | 96% (active) | 99.2% (active) | 97% (active) | 79% (active) | 60.9%
2 | CCC(CC)N(CCNc1cc(OC)cc2cccnc12)CC(C)C | 7% | 7% | 60.8% | 1% | 0% | 26% | 4% | 12% | 53.6% | 9% | -6% | 49.5% | 4% | 11% | 57% | 4% | 10% | 67.8%
3 | COc1ccc(-c2c(C#N)cc(OC)c(OC)c2OC)c(C=O)c1 | 2% | 24% | 43.4% | -5% | 29% | 31.8% | -19% | 62% | 40.9% | 0% | 11% | 80.2% (active) | -3% | 26% | 75% (active) | 11% | 57% | 76.3% (active)
4 | Cc1[nH]nc(C(F)(F)F)c1N=NN1CCC(C(N)=O)CC1 | 49% | 99% (active) | 99.5% (active) | 77% (active) | 100% (active) | 99.5% (active) | 83% (active) | 99% (active) | 99.5% (active) | 36% | 99% (active) | 99.5% (active) | 27% | 99% (active) | 99.5% (active) | 75% (active) | 99% (active) | 99.5% (active)
5 | [O-][n+]1onc2ncccc21 | 34% | 98% (active) | 99.1% (active) | 38% | 99% (active) | 99.5% (active) | 54% | 99% (active) | 99.2% (active) | 33% | 99% (active) | 99.2% (active) | 66% | 98% (active) | 99.2% (active) | 63% | 99% (active) | 99.3% (active)
6 | c1ccc([P+](c2ccccc2)(c2ccccc2)C2c3ccccc3-c3ccccc32)cc1 | 68% | 98% (active) | 91.2% (active) | 55% | 98% (active) | 92.8% (active) | 86% (active) | 99% (active) | 89.5% (active) | 31% | 97% (active) | 88.5% (active) | 57% | 99% (active) | 86.5% (active) | 69% | 98% (active) | 86.2% (active)
7 | CCCCC(CC)(COC(C)=O)COC(C)=O | -3% | 0% | 7% | 1% | 2% | 12.7% | 3% | -1% | 2.6% | 2% | 5% | 42.5% | 4% | 4% | -2% | 1% | -1% | -16.7%
8 | CC(C=O)=C(c1ccccc1)c1ccccc1 | -147% | -157% | 23.8% | -50% | -56% | 24.6% | -57% | -64% | 49.2% | -54% | -56% | 23.8% | -62% | -74% | 0.3% | -115% | -111% | 28.4%
9 | O=C(Nc1ccc(Cl)cc1)NS(=O)(=O)c1c(-c2ccccc2)oc2ccccc2c1=O | 14% | 99% (active) | 92.3% (active) | 6% | 98% (active) | 96.3% (active) | 7% | 99% (active) | 95.5% (active) | 15% | 98% (active) | 93.3% (active) | 0% | 97% (active) | 95.3% (active) | 15% | 98% (active) | 95.3% (active)
10 | CCOc1ccc(C(OC)OC)cc1[N+](=O)[O-] | 3% | -7% | -12.1% | -1% | 3% | -6.9% | -11% | -7% | -25.1% | -4% | 0% | 87.5% (active) | 0% | 1% | -0.8% | -1% | -7% | 10%
11 | C=CCOC(=O)SC(=S)OCN(C)C | 3% | 98% (active) | 99.2% (active) | -3% | 99% (active) | 99.4% (active) | 1% | 99% (active) | 99.4% (active) | 4% | 99% (active) | 98.6% (active) | -1% | 98% (active) | 99.3% (active) | 1% | 99% (active) | 99.1% (active)
12 | CN(CCCN(CCO)CCO)C1CC(C)(C)N(O)C(C)(C)C1 | 16% | -4% | -4.5% | -1% | 3% | -9.7% | 7% | 10% | -3.5% | -2% | 5% | 14.7% | -3% | 2% | -8.9% | 1% | 9% | 7.2%
13 | COc1ccc(C2=Nc3cc(C)c(C)cc3NC(c3ccccc3)C2)cc1 (configuration not stated) | 11% | 11% | 43.2% | 7% | 7% | 69.8% | 21% | 21% | 66.9% | 1% | 1% | 9.5% | 35% | 35% | 74.7% (active) | 19% | 19% | 51%
14 | [N-]=[N+]=CC(=O)c1ccc(C(=O)C=[N+]=[N-])cc1 | 8% | 95% (active) | 99.2% (active) | 12% | 99% (active) | 99.5% (active) | 10% | 95% (active) | 99.4% (active) | 8% | 98% (active) | 98.7% (active) | 5% | 98% (active) | 99.5% (active) | 11% | 95% (active) | 99.2% (active)
15 | CCCCCCCC/C=C\CCCCCCCC(=O)NCCN(C)C | -1% | 99% (active) | 99.3% (active) | 5% | 100% (active) | 99.4% (active) | 33% | 99% (active) | 99.5% (active) | 2% | 99% (active) | 68.2% | 2% | 99% (active) | 97.2% (active) | 22% | 99% (active) | 99.5% (active)
16 | C(=N\N=C\c1ccc2c(c1)OCO2)/c1ccc2c(c1)OCO2 | 2% | 4% | 3.1% | 3% | 2% | -4.3% | 0% | 6% | -3.7% | -32% | -6% | 75.9% (active) | 3% | 1% | 3.9% | 10% | 21% | 6.45%
17 | CC(NNC(=S)N1CCCC1)c1cccnn1 (configuration not stated) | 98% (active) | 99% (active) | 89% (active) | 91% (active) | 99% (active) | 92.3% (active) | 97% (active) | 99% (active) | 88.6% (active) | 96% (active) | 99% (active) | 90.5% (active) | 98% (active) | 99% (active) | 91.2% (active) | 97% (active) | 99% (active) | 85.3% (active)
18 | ClC1=C(Cl)C(Cl)(Cl)C(Cl)(Cl)C1(Cl)Cl | 55% | 7% | 99.7% (active) | 49% | 99% (active) | 99.5% (active) | 59% | 62% | 99.7% (active) | 31% | 98% (active) | 98% (active) | 41% | 98% (active) | 99.4% (active) | 84% (active) | 99% (active) | 99.2% (active)
19 | CC(=O)Nc1ccc(-c2nnc(SCC(=O)Nc3cccc(Cl)c3)o2)cc1 | 14% | 45% | 22.2% | 1% | 39% | 15.6% | 10% | 33% | 55.6% | 15% | 49% | -33.8% | 8% | 56% | 73.7% (active) | 2% | 71% (active) | 28.7%
